TRHR enhancer = TRH receptor (human) allosteric enhancement; AID 493056; enhancement, % at 2 µM; actives 0.66% (n = 360,000); P34981; TRHR cells, fluo-8 calcium fluorescence, EC20 TRH enhancement; in the data active = enhancement above about 30%; note: 0% is about no effect
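Enhancer read-out: after compound pinning and an initial kinetic agonist-mode read, an EC20 of TRH (10 nM final) was injected and fluo-8 calcium signal (Ex 480/Em 530) followed at 1 s/cycle for 100 cycles in TRHR-expressing cells.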
TRHR ag = agonists of human TRH receptor. AID 493084. TRHR cells, calcium flux fluo-8, FDSS agonist mode. actives 0.18% (n = 360,000). activation, % at 2 µM; note: 0% is about no effect
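TRHR-expressing cells loaded with fluo-8 calcium dye; 23 nL library compound pin-transferred, kinetic FDSS fluorescence (Ex 480/Em 530) recorded about 180 s for agonist-induced calcium release, before a 10 nM TRH EC20 addition for potentiator mode.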
D1 antag = human D1 dopamine receptor antagonism; P21728; HEK293 TREx D1 cells, calcium flux, dopamine EC80; hits give low values; activity change, negative = inhibition, % at 10 µM; actives 3.2% (n = 360,000); AID 504652; in the data active = activity change below about -30%; note: % is set by controls: 0 for no effect and ±100 for the full control effect
Target sequence (P21728 whole entry, looked up): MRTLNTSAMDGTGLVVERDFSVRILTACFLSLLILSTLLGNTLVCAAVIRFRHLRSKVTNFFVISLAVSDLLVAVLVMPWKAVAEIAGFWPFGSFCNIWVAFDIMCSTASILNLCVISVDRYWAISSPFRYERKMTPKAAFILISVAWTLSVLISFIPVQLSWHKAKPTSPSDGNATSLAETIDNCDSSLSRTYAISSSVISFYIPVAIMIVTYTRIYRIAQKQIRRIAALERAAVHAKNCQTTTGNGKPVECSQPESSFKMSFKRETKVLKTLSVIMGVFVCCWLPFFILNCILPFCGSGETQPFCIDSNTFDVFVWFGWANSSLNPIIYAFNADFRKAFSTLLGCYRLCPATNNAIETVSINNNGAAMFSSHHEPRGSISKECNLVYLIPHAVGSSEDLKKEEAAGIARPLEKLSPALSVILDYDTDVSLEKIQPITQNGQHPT
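Tetracycline-induced HEK293 Trex D1 cells, force-coupled to calcium, dye-loaded; compounds added and read 180 s, then EC80 dopamine added and calcium flux tracked kinetically another 180 s.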
D1 potentiator = potentiators of human D1 dopamine receptor; actives 0.036% (n = 360,000); P21728; potentiation, % at 10 µM; HEK293 TREx D1 cells, calcium flux, dopamine EC20 potentiation; in the data active = potentiation above about 30%; note: 0% is about no effect
D1 ag = activates the human D1 dopamine receptor; P21728; HEK293 T-REx D1 cells, calcium flux, agonist mode; activation, % at 2 µM; actives 1% (n = 360,000); AID 504660; note: 0% is about no effect
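Inducible HEK293 T-REx D1 cells, force-coupled to calcium signalling, were plated at 4000 cells/well with tetracycline and held overnight at 30 C. After no-wash calcium dye loading, compound-evoked calcium rise over 180 s flagged agonists.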
* = called active by the depositor; · = no result shown. Sampled rows, rich in hits. Any-hit rate of the full collection: about 4.7%. Cut-off read from the data, not from the text of the source, unless noted: active = activation above about 30%; inactive = the rest.

SMILES | TRHR enhancer | TRHR ag | D1 antag | D1 potentiator | D1 ag
Cc1ccc(CSCC(=O)N(C)CC(=O)Nc2ccccc2Cl)cc1 | -2.2 | -0.2 | -33.0* | -4.7 | 1.1
CCCNC(=O)C1CC(c2cccc(F)c2)=NO1 (centres undefined) | 3.4 | -0.4 | -11.3 | -2.4 | 6.7
CCc1ccc(Oc2c(C(F)(F)F)oc3c(CN4CCCC(C)C4)c(O)ccc3c2=O)cc1 (centres undefined) | 8.2 | 0.2 | 10.1 | -1.2 | 1.3
O=C(Cc1coc2cc3c(cc12)CCC3)NC1CCCCCCC1 | 7.5 | 0.6 | -50.9* | 1.1 | 5.4
CCn1c(CNc2cccc(Cl)c2)nnc1SCC(=O)OC1CCCCC1 | 6.0 | -0.6 | -43.1* | -4.5 | 36.2*
CCN(CC)C(=O)c1ccc(COc2ccc(Cl)c(C)c2)o1 | -0.4 | -0.2 | -30.6* | -17.8 | 8.1
COc1ccc(NC(=O)CSc2nc(-c3ccccc3)[nH]c2-c2ccccc2)cc1OC | -4.2 | -0.5 | 1.4 | -4.5 | 0.2
O=C(NC(N1CCOCC1)C(Cl)(Cl)Cl)c1ccco1 (centres undefined) | 5.1 | -0.8 | 2.4 | -3.8 | 13.6
CN1CCN(c2ccc(NC(=O)COc3ccccc3Cl)cc2)CC1 | -3.3 | 3.6 | -70.4* | -19.8 | 10.4
Cc1c(CNC2CCCCCC2)c(C(=O)O)c(C)n1Cc1c(F)cccc1Cl | -4.8 | 0.5 | -12.1 | 2.8 | -0.6
CCOc1ccc(S(=O)(=O)N(CC(=O)Nc2cccnc2)c2ccc(F)cc2)cc1 | -2.3 | 0.0 | -11.9 | 10.8 | 2.0
CN(CC(=O)Nc1ccccc1Br)C(=O)c1cc([N+](=O)[O-])ccc1N1CCOCC1 | -1.0 | -0.2 | 0.8 | -3.6 | 1.1
O=C(COc1ccccc1)NC(=S)Nc1cccc2cc(O)ccc12 | -0.6 | 2.2 | 19.4 | -2.2 | 35.0*
COc1cc2oc3ccccc3c2cc1N(CC(=O)N(C)C)S(=O)(=O)c1ccccc1 | -7.5 | 1.4 | -5.2 | -0.5 | 1.2
CCCCN(C)C(=O)c1ccc2c(c1)S(=O)(=O)c1ccccc1C2=O | -13.4 | 0.4 | 16.8 | -2.3 | 2.2
COc1ccc(NS(=O)(=O)c2ccc(-c3coc(C)n3)cc2)c(OC)c1 | 10.7 | -0.7 | -32.6* | -7.8 | 8.1
O=C(/C=C/c1ccc(Cl)cc1Cl)NCCSCc1ccccc1 | -2.6 | 1.8 | -45.8* | -9.9 | 5.7
CCOc1ccc(-c2nc(Cn3c(=O)cc(C)c4c(C)nn(-c5ccccc5)c43)c(C)o2)cc1 | -3.7 | 0.1 | 18.2 | -0.9 | 0.8
O=C(/C=C/c1cccc(Cl)c1Cl)OCC(=O)N1CCOCC1 | -0.6 | 0.8 | -12.4 | 4.3 | 0.7
CCc1ccccc1NC(=O)C(=O)NCCc1sc(-c2cccc(C)c2)nc1C | 7.6 | 1.2 | 21.1 | -2.6 | 9.2
Cc1cc(C)n(-c2nc(NCCN(C)C)c3c4c(sc3n2)CCCC4)n1 | 2.7 | -0.7 | 6.8 | -3.6 | 32.8*
COc1nc(Nc2ccc([N+](=O)[O-])cc2)nc(NC2CCCCC2)n1 | -3.1 | 0.0 | 0.2 | -7.2 | -0.4
COc1cc2c(cc1OC)CN(c1ccc(C(N)=O)cc1[N+](=O)[O-])CC2 | 3.4 | -1.6 | -25.4 | · | 17.5
Cc1ccc(CCNC(=O)C23CN(Cc4ccccc4)CC2C(c2cccc([N+](=O)[O-])c2)=NO3)cc1 (centres undefined) | 33.8* | -0.1 | -9.6 | 1.4 | 0.0
Cc1cc[n+](-c2[nH]c(=O)sc2/C=N/NC([S-])=Nc2ccccc2)cc1C | 3.2 | 4.2 | 7.7 | -7.2 | 5.9
SMILES | TRHR enhancer | TRHR ag | D1 antag | D1 potentiator | D1 ag
CCN1CCN(c2c(/C=C3\SC(=S)N(Cc4ccco4)C3=O)c(C)c(C#N)c(=O)n2C)CC1 | 32.2* | -0.6 | -4.2 | -5.5 | 234.9*
Cc1ccc(-c2noc(CCC(=O)NCCCN3CCN(c4cccc(Cl)c4)CC3)n2)cc1 | -0.6 | -0.4 | -73.0* | -8.9 | 82.3*
CS(=O)(=O)c1ccc(Cl)c(C(=O)NC2CCSc3ccccc32)c1 (centres undefined) | -1.4 | -0.2 | -45.3* | -8.8 | 1.4
COc1cc(S(=O)(=O)N2CCCN(C)CC2)ccc1NC(C)=O | 30.4* | 0.4 | -15.1 | -4.8 | 2.7
COc1ccc(NC(=O)c2ccc(COc3ccccc3OC)o2)cc1OC | 12.7 | -1.1 | -4.9 | -6.9 | -0.7
CCc1ccc2c(Cl)c(C(=O)N/N=C/c3c[nH]c4ccccc34)sc2c1 | 7.5 | 1.8 | -22.2 | -5.2 | 1.8
CCCN(CC(=O)Nc1ccccc1C)C(=O)/C=C/c1ccc(OCC)c(OC)c1 | 4.1 | 0.0 | 6.5 | -3.4 | 4.2
Cc1ccccc1CNC(=O)c1ccc(Cl)c([N+](=O)[O-])c1 | -1.0 | -0.2 | -61.4* | -2.6 | 11.8
O=C(CNS(=O)(=O)c1ccccc1F)NNC(=O)c1ccc(Br)cc1 | 31.7* | -0.4 | -0.5 | 0.1 | 2.8
COc1cccc(C(=O)NC2CC(C)(C)Cc3c2cnn3-c2cccc(F)c2)c1OC (centres undefined) | -2.5 | 0.1 | -22.7 | -6.4 | 7.5
Cn1c(=O)c2c(n3ncnc13)NC(=O)CC2c1cccc(F)c1 (centres undefined) | -1.3 | 1.0 | 0.4 | -1.9 | -0.8
Cc1cc(/C=N/NC(=O)c2ccncc2)c(C)n1-c1ccccc1 | -6.4 | -1.0 | -2.5 | -5.3 | 1.5
COc1ccccc1N1CCN(c2ccc(N3C(=O)CCC3=O)cc2[N+](=O)[O-])CC1 | -0.3 | 1.2 | -44.3* | -5.8 | 14.3
NC(=O)C1CCN(C(=O)C2CC(=O)N(c3ccc4c(c3)OCCO4)C2)CC1 (centres undefined) | 1.4 | 0.4 | -34.1* | -13.0 | -0.2
CC(=O)c1cc(-c2ccccc2)n(CC(=O)Nc2cccc(C)c2)c1C | -3.7 | -0.4 | -17.2 | -4.1 | 0.4
Cc1noc(C)c1COc1ccccc1C(=O)N(C)CC(=O)Nc1ccc(F)cc1 | 3.4 | -0.3 | -20.5 | 34.0* | 0.6
COc1ccc(NC(=O)/C(C#N)=C\c2ccc(N3CCOCC3)o2)cc1 | 0.6 | 74.6* | -20.4 | -0.1 | 212.9*
Cc1nc2sc(C(=O)N(C)Cc3ccccc3)c(NC(=O)c3ccccc3)c2c(C)c1Cl | -2.8 | -0.7 | 39.3 | 0.3 | 3.9
CCC1(c2ccc(F)cc2)NC(=O)N(CC(=O)N2CCc3ccccc32)C1=O (centres undefined) | -2.6 | 4.7 | -14.5 | · | 58.0*
CN(c1ccc(F)cc1)S(=O)(=O)N1CCCC(C(=O)NCc2cccc(Br)c2)C1 (centres undefined) | -9.0 | 0.5 | -9.1 | -4.8 | 8.3
COc1ccccc1CNC(=O)Cn1ncc2c(C)n(Cc3ccccc3Cl)c(C)c2c1=O | 0.7 | -1.1 | -4.3 | -2.4 | 1.7
CC(C)CCn1c(-c2nonc2N)nc2ccccc21 | 3.9 | 0.5 | -33.2* | -5.0 | 1.9
